AmpC inh detg: AmpC beta-lactamase inhibition with detergent present | P00811 | AmpC hydrolysis of nitrocefin, absorbance 480 nm, 0.01% Triton | Potency, µM (titrated, usually from 114 µM), without a hit: top-dose activity change, negative = inhibition, most hits filed as inhibitors | 370,000 compounds, 0.041% hits;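 further: 0% = no-compound wells and -100% = no-enzyme wells; nearly all actives have a fitted effect of over 25% in size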
Target sequence (P00811 whole entry, looked up): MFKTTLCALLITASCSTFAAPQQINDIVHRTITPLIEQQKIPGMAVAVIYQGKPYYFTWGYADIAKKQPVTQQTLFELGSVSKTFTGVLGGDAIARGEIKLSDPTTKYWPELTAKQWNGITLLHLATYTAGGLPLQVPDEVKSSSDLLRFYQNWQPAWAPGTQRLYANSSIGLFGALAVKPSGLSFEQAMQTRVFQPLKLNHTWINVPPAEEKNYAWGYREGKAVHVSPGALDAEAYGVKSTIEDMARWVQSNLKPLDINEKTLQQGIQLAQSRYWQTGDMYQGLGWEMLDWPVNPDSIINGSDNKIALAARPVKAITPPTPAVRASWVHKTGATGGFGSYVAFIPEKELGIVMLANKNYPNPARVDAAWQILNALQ
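AmpC (5.3 nM in the dispensed reagent) in 20 mM phosphate pH 7.0 with 0.01% (detergent screen) or 0.0001% Triton X-100 was preincubated with compounds for 15 min at room temperature. Nitrocefin was then added from an 800 uM solution, and hydrolysis was followed at 480 nm.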
Sm TGR inh: blocks Schistosoma mansoni thioredoxin glutathione reductase; Q962Y6; purified TGR, DTNB reduction, TNB absorbance 405 nm; Potency, µM (top dose mostly 114 µM), for inactives: at the highest dose activity change, negative = inhibition, most hits filed as inhibitors; 360,000 compounds, 3% hits; AID 485364; further: nearly all actives have a fitted effect of over 60% in size
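TGR 20 nM + NADPH 100 uM (dispensed conc.), cpd preinc 15 min RT; start with NADPH (500 uM addition) then DTNB (15 mM addition). Kinetic TNB absorbance, 405 nm filter. Four-parameter Hill fit across titration.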
FBPA Giardia inh: inhibitors of Giardia lamblia fructose-1,6-bisphosphate aldolase; Potency, µM (top dose mostly 59.6 µM), inactives show at the top dose activity, negative = inhibition, hits mostly inhibitors; purified Giardia FBPA; A8B2U2; 290,000 compounds, 0.71% hits; further: nearly all actives have a fitted effect of over 55% in size
Target sequence (A8B2U2 whole entry, looked up): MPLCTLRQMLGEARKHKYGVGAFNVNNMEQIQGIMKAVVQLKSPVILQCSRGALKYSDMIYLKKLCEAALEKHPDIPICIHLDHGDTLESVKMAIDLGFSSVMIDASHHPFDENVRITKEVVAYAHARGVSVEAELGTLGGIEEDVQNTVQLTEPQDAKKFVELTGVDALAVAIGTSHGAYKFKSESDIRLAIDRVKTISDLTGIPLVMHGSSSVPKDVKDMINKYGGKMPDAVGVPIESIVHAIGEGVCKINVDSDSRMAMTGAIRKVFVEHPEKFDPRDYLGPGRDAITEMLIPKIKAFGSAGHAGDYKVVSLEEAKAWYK
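Giardia FBPA (40 nM reagent) was preincubated 10 min at RT with compound (up to 57.5 uM final), then substrate plus GAPDH/TPI/NAD/arsenate coupling system with diaphorase/resazurin was added; resorufin fluorescence (525/598 nm) was read after 20 min.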
RE007 growth inh: less growth of the S. pombe RE007 Vpr strain; S. pombe RE007 Vpr strain, BacTiter-Glo ATP luminescence, 24 h; Potency, µM (series often up to 92.2 µM), inactives show at the top dose activity change, negative = less growth, most hits filed as inhibitors; 360,000 compounds, 0.21% hits; AID 651644; active means well fitted falling curve with a large enough effect; inconclusive means small, poorly fitted or top-dose-only effect; inactive means no such curve, though single readings can be large or run the other way; further: nearly all actives have a fitted effect of over 50% in size
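Fission yeast RE007 carrying one integrated HIV-1 vpr copy, seeded at OD 0.01 in PMG+AL medium with 23 nL pinned compound. Grown 24 h at 30 degrees; viability read by BacTiter-Glo luminescence after 5 min.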
AmpC inh no detg: AmpC beta-lactamase inhibition without detergent; P00811; AmpC nitrocefin hydrolysis, absorbance 480 nm, 0.0001% Triton; Potency, µM (doses to about 57.1 µM), inactives show at the top dose activity change, negative = inhibition, most hits filed as inhibitors; 330,000 compounds, 0.52% hits;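 further: plate controls were no compound for no effect and no enzyme for full effect; nearly all actives have a fitted effect of over 20% in size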
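AmpC (5.3 nM in the dispensed reagent) in 20 mM phosphate pH 7.0 with 0.01% (detergent screen) or 0.0001% Triton X-100 was preincubated with compounds for 15 min at room temperature. Nitrocefin was then added from an 800 uM solution, and hydrolysis was followed at 480 nm.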
Numbers without * were called inactive; ? = inconclusive; / = not tested or not shown; ! = not confirmed by another sample; [ ] = dose if it differs, or a comment. Shown are actives, neighbours in structure and some others; about 3.4% of the full set was active somewhere. Unless noted, the call rests on the fitted dose curve; in most records, active means well fitted curve in the direction sought with a large enough effect; inconclusive means small, poorly fitted or top-dose-only effect, or another doubt; inactive means no such curve, though single readings can be large; an effect the other way counts as inactive or inconclusive. Unless noted, on the % scale 0 is the no-effect control and ±100 the full control effect; potency means the concentration at half of the fitted maximal effect.

SMILES	AmpC inh detg	Sm TGR inh	FBPA Giardia inh	RE007 growth inh	AmpC inh no detg
CCN(c1ccccc1)S(=O)(=O)c1nnc(NC(=O)c2ccco2)s1	-13%	20µM*!	9%	-4%	-24%
O=C(c1ccco1)N1CCN(c2ncnc3sc4c(c23)CCC4)CC1	-12%	11µM*	-3%	-13%	11%
Cc1ccsc1C=Nc1ccc(O)cc1	-9%	18µM*	5.6µM*	-10%	-25%
CC(C)NC(=O)C(c1ccc(F)cc1)N(C(=O)CCC(=O)Nc1ccccn1)C1CCCCC1 (centres undefined)	-11%	-6%	5%	-14%	103%
O=C(CN1C(=O)c2ccccc2C1=O)Nc1sc2c(c1C(=O)NCC1CCCO1)CCC2 (centres undefined)	4%	79µM*	7%	-22%	-20%
CCOC(=O)CN1C(=O)c2ccccc2Sc2ncccc21	0%	12%	6%	4%	-17%
O=C(CSc1nc2ccccc2n1CC(=O)N1CCCC1)NCc1ccc2c(c1)OCO2	-16%	1%	6%	-9%	15%
Cc1nn(-c2ccccn2)c2nc(-c3cccs3)cc(C(=O)NCc3ccco3)c12	-8%	-25%	10%	21%	70%
Cn1c2c(c(=O)[nH]c1=O)C(c1ccc(O)cc1)C1=C(N2)c2ccccc2C1=O (centres undefined)	0%	-7%	-12%	-2%	18µM*
O=C1CSC(c2ccncc2)N1Cc1ccco1 (centres undefined)	-14%	22µM*	-2%	-8%	-19%
Cc1nc(N=Nc2ccc(S(=O)(=O)O)cc2S(=O)(=O)O)c(COP(=O)(O)O)c(C=O)c1O	/	/	4%	/	/
CC(C)CCNC(=O)c1ccc(C2SCC(=O)N2Cc2ccco2)cc1 (centres undefined)	-2%	25µM*	-5%	15%	-27%
O=C(OCCCc1cc2ccccc2c(=O)o1)c1ccc(F)cc1	3%	35µM*	/	-13%	-10%
O=C1c2cccc3c([N+](=O)[O-])ccc(c23)C(=O)N1Cc1cccnc1	2%	25µM*	-10%	-9%	8%
Cn1c(=O)c2nc3ccc(NC(=O)C(F)(F)F)cc3nc2n(C)c1=O	16%	5%	/	/	/
COC(=O)c1ccc(CSc2ccc3nnc(-c4ccc(F)cc4)n3n2)o1	-1%	-22%	-1%	-9%	-21%
Cc1ccc(S(=O)(=O)N(C(=O)c2ccncc2)c2ccc(OC(=O)c3ccncc3)c3ccccc23)c(C)c1	-5%	18µM*	?	0%	67%
CCOP(=O)(OCC)C(NC(=O)c1ccccc1)C(Cl)(Cl)Cl (centres undefined)	2%	33%	4%	-4%	3%
CCc1ccc(C(=O)c2cn(CC(=O)Nc3ccc(OC)cc3)c3cc4c(cc3c2=O)OCCO4)cc1	4%	0%	/	/	/
Cn1cc(C[C@H](NC(=O)OC(C)(C)C)C(=O)N[C@H](CO)Cc2ccccc2)c2ccccc21	/	/	/	-4%	/
C/C(=N\Nc1ccc2nncn2n1)c1ccco1	-6%	-3%	4%	-13%	-4%
Clc1ccc(C(c2nnnn2C2CCCC2)N2CCN(Cc3ccncc3)CC2)cc1 (centres undefined)	?	0%	-11%	18%	180%
COc1ccc(CCN)cc1O	/	/	?	-3%	/
O=C1/C(=C\c2ccc(O)cc2)SC(=S)N1Cc1ccccc1	-5%	-17%	1%	?	-57%
CN(C)C(CNC(=O)NC1CCCCC1)c1cccnc1 (centres undefined)	-13%	40µM*	4%	4%	-4%
SMILES	AmpC inh detg	Sm TGR inh	FBPA Giardia inh	RE007 growth inh	AmpC inh no detg
Oc1ccc(NCc2ccc(OCc3ccccc3Cl)cc2)cc1	15%	35µM*	/	/	/
Cc1ccccc1-c1nc(CS(=O)CC(=O)N2CCC3(CC2)OCCO3)c(C)o1 (centres undefined)	12%	8.9µM*	5%	-7%	110%
O=C1NC(=S)N(Cc2ccco2)C(=O)/C1=C\c1cccs1	45µM*	3.5µM*	16µM*	/	-60%
CCc1ccc(-c2nc(CS(=O)CC(=O)NCc3ccc(F)cc3)c(C)o2)cc1 (centres undefined)	-5%	?	/	/	/
O=C(CCCl)Nc1nc2c(s1)CCc1ccccc1-2	-3%	-32%	-8%	-14%	-23%
O=C(CN1C(=O)c2ccccc2C1=O)Nc1sc2c(c1C(=O)NCc1ccco1)CCCC2	?	-20%	1%	19%	-32%
O=C(Oc1ccc2c(c1)OCO2)c1cc2c(s1)CCC2	-12%	-19%	?	-16%	16µM*
COc1ccc(C(C(C(=O)c2ccco2)N2CCOCC2)N2CCOCC2)cc1 (centres undefined)	-15%	45µM*	-8%	-6%	-2%
Cc1ccc2c(C(=O)CN3CCC(C(N)=O)CC3)c(C)[nH]c2c1	2%	35µM*	3%	/	-9%
Cc1[nH][nH]c(=O)c1C(c1ccc(-c2ccc(Cl)cc2Cl)o1)c1c(C)[nH][nH]c1=O	?	?	13µM*	/	-38%
Cc1ccc(-n2nc3ccc(NC(=O)/C=C/c4ccco4)cc3n2)cc1	-8%	-24%	-3%	-4%	28µM*
O=C(CNc1ccccc1Cl)Nc1cc(S(=O)(=O)N2CCOCC2)ccc1Cl	0%	-9%	/	5%	43%
COc1cc2cc(C(c3nnnn3C3CCCC3)N3CCCCCC3)c(=O)[nH]c2cc1OC (centres undefined)	3%	35µM*	-12%	-4%	73%
CCC1CCC(C(=O)NNC(=O)c2cc(-c3ccco3)[nH]n2)CC1 (centres undefined)	1%	22µM*	-11%	2%	-34%
CCc1cc(C(=O)OC)c(NC(=O)CC2SC(=NC)N(C)C2=O)s1 (centres undefined)	-7%	/	-2%	0%	7%
Oc1ccccc1-[n+]1c(-c2ccccc2)cc(-c2ccccc2)c(O)c1-c1ccccc1	?	?	/	7%	-6%
CCOC(=O)c1cc(-c2ccco2)nc2c1c(C)nn2-c1ccccc1	-7%	8.9µM*	-1%	9%	-16%
Cc1ccc(C(c2c(C)[nH][nH]c2=O)c2c(C)[nH][nH]c2=O)cc1	0%	-16%	-18%	-14%	-53%
COC(=O)c1ccc(CSc2ccc3nnc(-c4ccccn4)n3n2)o1	?	40µM*	-19%	8%	-2%
COc1c(C)cc(C(=O)C2CCCN(C3CCOCC3)C2)cc1C (centres undefined)	4%	13µM*	0%	1%	1%
CC(=O)NC(c1ccc(F)c(F)c1)c1nc(-c2cccc(C(F)(F)F)c2)cs1 (centres undefined)	/	/	/	12%	/
COc1cccc2cc(C(C)=O)c(=O)oc12	?	-3%	1%	-15%	-11%
